Test results as given in PubChem BioAssay (NCI).
This is part of a sample that, as a whole, favours compounds with a hit. Of some 83,000 tested, about 20% had one in any assay.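 96-well plates, one dose, 48 hours. Percent growth reported; active if below 10.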 A number with no mark means an inactive call. Calls of active or inactive are those of the source.

These compounds were tested on HS 578T breast (assay: NCI-60 one-dose screen, 48 h (100 = growth as untreated, 0 = no growth, -100 = all killed)). Details: 10 µM.
In the case of `C/C(=N\N=C\c1ccc(Cl)c([N+](=O)[O-])c1)c1ccc2c(c1)Nc1ccccc1S2`, the growth is reported as 0.197% (active). `N#Cc1c(-c2ccc(Cl)cc2)cc(-c2ccccc2)nc1OCc1ccccc1` was tested, and the growth was 85.2%. In the case of `COc1cccc(/C=N/NC(=O)c2ccc3nc(-c4ccc(Cl)cc4)[nH]c3c2)c1O`, the growth is reported as -54.7% (active). `COc1ccc(/C(CSc2nnc(-c3c[nH]c4ccccc34)n2-c2ccccc2)=N/O)cc1` showed a growth of 38.8%.

Each compound was assayed on NCI/ADR-RES ovarian in the same assay as above. Details: 10 µM.
In the case of `O=S(=O)(Nc1ncccn1)c1ccc(-n2c(-c3ccccc3)nc(-c3ccccc3)c2-c2ccccc2)cc1`, the growth is reported as 95.3%. For `COc1ccc(-c2cc(-c3cc(C(=O)c4ccccc4)n4ccc(C)cc34)nc(N)c2C#N)cc1`, the growth was 43.6%. Work on `N#Cc1ccc(NC(=O)CSc2ccc(-c3ccc(Br)cc3)nn2)cc1` yielded a growth of 35.7%. With `CCCn1c(O)c(N=Nc2nc(-c3cc4ccccc4oc3=O)cs2)c2cc(Br)ccc21` the growth was 95.4%. Compound `CCCCOc1ccc(Nc2nc3ccccc3nc2Nc2ccc(OCCCC)cc2)cc1` has a growth of 94.3%. With `COc1cc(NC(=O)CSc2nnc(-c3ccc4nc(-c5ccc(Cl)cc5)[nH]c4c3)o2)cc(OC)c1OC` the growth was 99.8%. `O=C(NO)c1ccc(CNC(=O)[C@H]2Cc3c([nH]c4ccccc34)[C@H](c3ccc(Cl)cc3)N2)cc1` gave a growth of 42%. For `N#Cc1c(NC(=O)c2ccc(C(F)(F)F)c(Cl)c2)sc2c1CCC(=O)C2`, the growth was -48.9% (active). `CCOC(=O)CNC(=O)CN(Cc1ccccc1)C(=O)[C@@]1(C)CCC[C@]2(C)[C@H]3C[C@H]4C(C(C)C)=C[C@]3(CC[C@H]21)[C@@H]1C(=O)OC(=O)[C@@H]14` gave a growth of 45.3%.
